# Reference: the supplement of paper PMC12819154, “High-throughput peptide-centric local stability assay extends protein–ligand identification to membrane proteins, tissues and bacteria” (Nature Structural & Molecular Biology, 2025)
# Compound: Nc1ncnc2c1ncn2[C@@H]1O[C@H](COP(=O)(O)OP(=O)(O)OP(=O)(O)O)[C@@H](O)[C@H]1O [adenosine 5'-triphosphate]
# Test: log2 fold change of tryptic peptide abundance, ligand vs vehicle (limited proteolysis) (log2 ratio); higher = more trypsin-susceptible (destabilized)
# Conditions: ligand concentration: 5 mM; sample: E. coli desalted lysate; replicate design: treated before aliquoting
# Description: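 HT-PELSA: desalted E. coli K-12 BW25113 lysate (with 12 mM MgCl2) incubated with 5 mM ATP (pH 7) or water for 30 min at 25 C, then a 4 min trypsin pulse at 22 C. Peptides were quantified by DIA-MS (4 replicates). Value is the peptide log2 fold change (treated/control); negative = stabilized. Scale: negative = ligand-stabilized region.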
# 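Further: lysate desalted by size exclusion to strip endogenous ATP, peptide intensities built from DIA-NN precursor signals, and peptides missing any value discarded before comparison.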
row,Target,log2 fold change
1,"UniProt P52073 (peptide sequence: LEGGEGSVK, peptide start residue: 217)",-0.566
2,"UniProt P76340 (peptide sequence: ILLIEDNQR, peptide start residue: 3)",-0.349
3,"UniProt P02916 (peptide sequence: ETTAQPEGER, peptide start residue: 161)",0.465
4,"UniProt P0AEH3 (peptide sequence: VGQQLMSK, peptide start residue: 91)",0.523
5,"UniProt P00550 (peptide sequence: GASPLSAGDVTNDLSHVRK, peptide start residue: 361)",0.413
6,"UniProt P45527 (peptide sequence: KLQEAVSFVHQHRR, peptide start residue: 46)",0.779
7,"UniProt P00350 (peptide sequence: RIDKEGVFHTEWLD, peptide start residue: 455)",-0.396
8,"UniProt P76116 (peptide sequence: NEAYVTHR, peptide start residue: 284)",-0.872
9,"UniProt P37691 (peptide sequence: MTSNLFGMQK, peptide start residue: 128)",0.503
10,"UniProt P76014 (peptide sequence: EIGDADHGLNMNR, peptide start residue: 32)",-2.08
11,"UniProt P00363 (peptide sequence: VSQAFWHEWR, peptide start residue: 291)",-0.722
12,"UniProt P25516 (peptide sequence: KTLGLTGEEK, peptide start residue: 823)",-0.721
13,"UniProt P32662 (peptide sequence: TMGKPPVDDDIPAEEQVR, peptide start residue: 75)",0.514
14,"UniProt P21499 (peptide sequence: DGQLVFTR, peptide start residue: 65)",-0.675
15,"UniProt P37634 (peptide sequence: HSFHAGNHADVLK, peptide start residue: 6)",-1.17
16,"UniProt P76085 (peptide sequence: QLGGDASGCSLR, peptide start residue: 198)",-1.23
17,"UniProt P42593 (peptide sequence: MIEVTGVTLK, peptide start residue: 435)",-1.15
18,"UniProt P09053 (peptide sequence: ILAEEIERAWAESH, peptide start residue: 404)",-0.817
19,"UniProt Q59385 (peptide sequence: LVTDEGEK, peptide start residue: 327)",1.76
20,"UniProt P0A9M8 (peptide sequence: LSVFKPIAQPRTGGDAPDQTTTIVR, peptide start residue: 34)",2.79

row,Target,log2 fold change
1,"UniProt P13000 (peptide sequence: TAGYKPVASGSEK, peptide start residue: 34)",-1.41
2,"UniProt P0AC84 (peptide sequence: QINVFLR, peptide start residue: 212)",0.46
3,"UniProt P03841 (peptide sequence: STFISSVKGKG, peptide start residue: 296)",0.922
4,"UniProt P0DMC5 (peptide sequence: FTDTGCIVLHVR, peptide start residue: 600)",-1.13
5,"UniProt P00914 (peptide sequence: LSASLATGGLSPR, peptide start residue: 238)",-0.871
6,"UniProt P77215 (peptide sequence: AWFTGGATAEK, peptide start residue: 11)",-0.425
7,"UniProt Q46919 (peptide sequence: MHDLLDNK, peptide start residue: 59)",0.557
8,"UniProt P00490 (peptide sequence: QCNPALAALLDK, peptide start residue: 460)",1.07
9,"UniProt P71298 (peptide sequence: QNRPTVTAHAYR, peptide start residue: 218)",-1.54
10,"UniProt P0A9P6 (peptide sequence: RFMKEPQEVR, peptide start residue: 200)",-2.4
11,"UniProt P77536 (peptide sequence: MVDELGHWEEWRDR, peptide start residue: 41)",-0.517
12,"UniProt P24230 (peptide sequence: TLVAALAALR, peptide start residue: 303)",-1.21
13,"UniProt P76196 (peptide sequence: VVEQLLAMR, peptide start residue: 47)",-0.864
14,"UniProt P0AAT4 (peptide sequence: AHLLKPYLTSR, peptide start residue: 288)",0.38
15,"UniProt P06999 (peptide sequence: IYAYLSR, peptide start residue: 303)",-2.25
16,"UniProt P21893 (peptide sequence: DCNFPSK, peptide start residue: 181)",-0.813
17,"UniProt Q46861 (peptide sequence: EALPGWSGVDSTRLDTPGK, peptide start residue: 229)",0.959
18,"UniProt P14375 (peptide sequence: LNVVAIEVPSLR, peptide start residue: 302)",-1.45
19,"UniProt P76594 (peptide sequence: SEVQGVMLYLR, peptide start residue: 533)",-2.33
